Reference: article PMC5540273 (PLoS ONE, 2017)

Tests used:
Settings in all cases: concentration: 1 μM, replicates: in singlicate; n = 1
STK36 = tested on: STK36
STK39 = tested on: STK39
SYK = tested on: SYK
SgK110 = tested on: SgK110
TAK1 = tested on: T1, TAK1
T1 construct: gene MAP3K7

TAOK1 = tested on: TAOK1
TAOK2 = tested on: TAOK2
TAOK3 = tested on: TAOK3
TBK1 = tested on: TBK1
TEC = tested on: TEC
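Note: KINOMEscan kinase panel screen.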

Row | SMILES | %Inh (STK36) | %Inh (STK39) | %Inh (SYK) | %Inh (SgK110) | %Inh (TAK1) | %Inh (TAOK1) | %Inh (TAOK2) | %Inh (TAOK3) | %Inh (TBK1) | %Inh (TEC)
1 | O=C(Nc1ccccc1F)NC1CCN(c2ccnc(Nc3ccc(F)cc3)n2)CC1 [GSK1379800] | 0% | 0% | 0% | 0% | 0% | 0% | 0% | 0% | 8% | 0%
2 | COc1cccc(-c2ccc3c(NC(=O)C4CC4)n[nH]c3n2)c1 [SB-710903] | 0% | 17% | 19% | 0% | 0% | 30% | 4% | 0% | 13% | 0%
3 | CCCCc1nn2ncccc2c1-c1ccnc(Nc2ccc(N3CCN(C)CC3)cc2)n1 [GW684941] | 91.4% | 33% | 0% | 10% | 4% | 37% | 47% | 42% | 11% | 0%
4 | COc1ccc(Nc2nccc(NCCNC(=O)c3cc4ccccc4s3)n2)cc1 [GSK1379896] | 0% | 3% | 2% | 24% | 0% | 0% | 0% | 0% | 2% | 0%
5 | Cc1ccc(C(=O)Nc2ccc(Nc3ccnc4cc(-c5nccs5)ccc34)cc2O)cc1.Cl [GW494702] | 35% | 0% | 5% | 15% | 0% | 0% | 0% | 0% | 0% | 0%
6 | Cc1ccc(F)c(C(=O)Nc2cccc(-c3nn4ccccc4c3-c3ccnc(Nc4cccc(F)c4)n3)c2)c1F [GSK361061] | 99.1% | 18% | 45% | 0% | 0% | 33% | 18% | 41% | 29% | 75%
7 | Cn1cc(-c2ccc3c(c2)CCN3C(=O)Cc2cccc(F)c2)c2c(N)ncnc21 [GSK2603358] | 0% | 12% | 18% | 0% | 30% | 0% | 0% | 0% | 19% | 8%
8 | O=c1[nH]cc(-c2ccc(N3CCOCC3)cc2)c2sc(-c3cn[nH]c3)cc12 [GSK2276055] | 0% | 3% | 0% | 0% | 53% | 68% | 5% | 21% | 25% | 0%
9 | COc1cc(Nc2nccc(N3CCC(NC(=O)c4cc5ccccc5s4)C3)n2)cc(OC)c1OC (stereo not drawn) [GSK1379760] | 32% | 0% | 52% | 0% | 12% | 0% | 0% | 0% | 3% | 10%
10 | CC(C)c1nc(-c2cccc(NS(=O)(=O)c3c(F)cccc3F)c2F)c(-c2ccnc(Nc3ccc(N4CCOCC4)nc3)n2)s1 [GSK2008607] | 100% | 48% | 85% | 0% | 76% | 10% | 71% | 19% | 51% | 85%
11 | Cc1occc1-c1ncc(OC[C@@H](N)Cc2c[nH]c3ccccc23)cc1-c1ccc2[nH]nc(C)c2c1.O=C(O)C(F)(F)F [GSK682037] | 0% | 15% | 0% | 0% | 97.9% | 97.7% | 36% | 83% | 0% | 0%
12 | Cl.c1ccc(-c2ccc3c(Nc4ccc5[nH]ncc5c4)ccnc3c2)nc1 [GW440137] | 0% | 6% | 27% | 6% | 0% | 0% | 0% | 0% | 21% | 0%
13 | Cl.NC(=O)c1cccc(Nc2nccc(Nc3ccc(Oc4c(Cl)cccc4Cl)c(Cl)c3)n2)c1 [GW659009] | 0% | 0% | 0% | 0% | 1% | 9% | 0% | 8% | 0% | 0%
14 | Fc1ccc(-c2ncn(C3CCNCC3)c2-c2ccnc(Oc3ccc(-c4ccccc4)cc3)n2)cc1 [SB-245391] | 8% | 14% | 0% | 0% | 42% | 28% | 6% | 20% | 8% | 5%
15 | COc1cccc(NC(=O)NC2CCN(c3ccnc(Nc4cc(OC)c(OC)c(OC)c4)n3)C2)c1 (stereo not drawn) [GSK1379763] | 0% | 0% | 28% | 0% | 0% | 0% | 0% | 0% | 38% | 5%
